The values below come from PubChem BioAssay (NCI).

This is part of a sample that, as a whole, favours compounds with a hit. Of some 83,000 tested, about 20% had one in any assay.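 Plates (96-well) were seeded with cells, treated with compound at one concentration, and incubated for 48 hours before percent growth was determined.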 Unmarked numbers belong to inactive results. The source made the active and inactive calls. How the source made its calls: active means growth percent below 10; inactive means the rest.

Assay in all cases: NCI-60 one-dose screen, 48 h (100 = growth as untreated, 0 = no growth, -100 = all killed)
Holding throughout (details): 10 µM

The test system of assay [1] is SN12C renal.
Assay [2] concerns UO-31 renal.
Assay [3] relates to TK-10 renal.
The subject of assay [4] is ACHN renal.
The test system of assay [5] is CAKI-1 renal.
Assay [6] concerns A498 renal.
For assay [7], the system named is CCRF-CEM leukemia.
For assay [8], the system named is MOLT-4 leukemia.
Assay [9] concerns SR leukemia.

With `N=C(N)c1ccc(-c2ccc(-c3ccccc3)o2)nc1`, the growth in assay [1] was 86.6%; in assay [2] it was 65.7%; in [3], 111%; in assay [4], 92.4%; in [5], 83.8%; in [6], 45.7%. In addition, the growth is 82.5% in assay [7], 60% in [8] and 55.6% in assay [9].

Turning to `CC(C)(C#N)Nc1ccccc1`, the growth in assay [1] is 98.8%; in assay [2], 103%; in assay [3], 115%; in assay [4] it was 97.8%; in assay [5], 83.5%; in assay [6], 103%. For the same compound, the results for the growth in assay [7], in assay [8] and in assay [9] were 97.1%, 102% and 116%, respectively.

For `COc1ccc2c(c1)O/C(=C\c1ncc([N+](=O)[O-])n1C)C2=O`, the growth in assay [1] was -8.55% (active); in [2], -39.2% (active); in [3], -27.3% (active); in assay [4], 0.77% (active); in [5], -26.7% (active); in assay [6] it was -77.7% (active). Also, the values for the growth in assay [7], in assay [8] and in assay [9] were 4.88% (active), 2.86% (active) and 7.55% (active), respectively.

As to `CC(=O)N(C)c1ccc(Nc2ccc(Nc3ccc(N(C)C(C)=O)cc3)c3c2C(=O)c2ccccc2C3=O)cc1`, the growth is 71.4% in assay [1]; 25.9% in [2]; 79% in assay [3]; 64.3% in assay [4]; 30.2% in assay [5]; 110% in [6]. Also, the growth in assay [7] was 55.7%; in assay [8], 56.8%; in [9] it was 72.6%.

Take `CCOC(=O)N/N=C\C(C)=N\NC(=O)OCC`: the growth in assay [1] was 94.6%; in assay [2] it was 85.1%; in assay [3], 98.8%; in assay [4], 99.4%; in assay [5], 90.1%; in [6] it was 103%. Besides, the growth in assay [7] was 93.6%; in assay [8], 101%; in assay [9], 96.6%.

As to `Cc1cccc2c1O/C(=C\c1ccc([N+](=O)[O-])o1)C2=O`, the growth is -17.5% (active) in [1]; -62.6% (active) in assay [2]; -88.2% (active) in [3]; -81.9% (active) in assay [4]; -3% (active) in assay [5]; 49% in [6]. For the same compound, the growth in assay [7] is -26.4% (active); in [8], -14.7% (active); in assay [9], 2.46% (active).

For the compound `COc1ccc(-c2nn(-c3cccc(NC(=O)c4ccc5c(c4)OCCO5)c3)cc2-c2ccncc2)cc1Cl`, the growth was 51.6% in [1]; 16% in assay [2]; 36.2% in assay [3]; 41.4% in assay [4]; 15% in assay [5]; -19.3% (active) in assay [6]. Besides, the growth in [7] was 7.54% (active); in assay [8] it was 11.3%; in [9], -9.34% (active).

Regarding `COc1ccc(Oc2nc(NC3CCCC3)nc(Sc3ccc(OC)cc3)n2)cc1`, the growth is 78.9% in [1]; 57.5% in [2]; 109% in assay [3]; 79.5% in [4]; 49.3% in assay [5]; 65.5% in [6]. Also, the figures for the growth in assay [7], in assay [8] and in assay [9] were 53.2%, 40.2% and 45.7%, respectively.

Turning to `O=C1/C(=C\c2ccc(Br)cc2)CN(C(=O)c2ccccc2F)C/C1=C\c1ccc(Br)cc1`, the growth in assay [1] is 14.4%; in assay [2], -53.6% (active); in assay [3], 55.2%; in [4], 32.3%; in assay [5] it was 7.2% (active); in assay [6], 74.9%. The growth in assay [7] was -10.4% (active); in assay [8] it was 4.49% (active); in assay [9], -27.4% (active).

As to `CCCCCCc1cc(N=Nc2ccc(S(=O)(=O)Nc3cc(C)nc(C)n3)cc2)c(O)cc1O`, the growth in assay [1] is 97.2%; in [2], 74.5%; in [3] it was 107%; in assay [4], 99.1%; in assay [5] it was 98.9%; in assay [6], 98.7%. Further, the growth in assay [7] was 94.8%; in assay [8], 88.7%; in [9], 91.9%.

In the case of `O=C(Nc1cccc(-n2cc(-c3ccncc3)c(-c3ccc(O)c(Cl)c3)n2)c1)Nc1ccc(Cl)c(Cl)c1`, the growth in assay [1] is 17%; in assay [2], -11.3% (active); in assay [3], 16.7%; in assay [4] it was 9.03% (active); in [5], -21.1% (active); in assay [6] it was 23.2%. For the same compound, the growth in assay [7] was 0.782% (active); in assay [8] it was -10% (active); in assay [9], -0.568% (active).

For the compound `COc1ccc2c(c1)O/C(=C\c1ccc([N+](=O)[O-])o1)C2=O`, the growth in assay [1] is 6.92% (active); in assay [2] it was -73.5% (active); in [3], -33.7% (active); in [4], 6.05% (active); in [5], -2.99% (active); in assay [6], 56.6%. The values for the growth in [7], in [8] and in assay [9] were 0.117% (active), -0.0457% (active) and 7.61% (active), respectively.

For `COc1cc(-c2cc(/C=C3\C(=O)Nc4cc(Cl)ccc43)[nH]n2)cc(OC)c1OC`, the growth in [1] is 12.1%; in [2] it was 30.4%; in [3], 60.9%; in [4], 58%; in assay [5], 38.8%; in [6], 50.4%. Further, the growth in [7] was 13.2%; in assay [8], 13.5%; in [9], 16.8%.
